# Measured values as given in PubChem BioAssay AID2242 (National Center for Advancing Translational Sciences (NCATS), 2010).
# Screen size: about 200,000 compounds; about 720 (0.36%) were called active. Another 8% or so got no clear call; they are omitted. Calls follow the shape of the dose curve; as a rule, active = well fitted activation curve with a large enough effect; inconclusive = small, poorly fitted or top-dose-only effect, or effect the other way, or another doubt; inactive = flat fitted curve, though single readings scatter. Some of the results follow.
# Target: Lysosomal alpha-glucosidase (Homo sapiens) (UniProt P10253)
# Assay: qHTS Assay for Activators of Human alpha-Glucosidase as a Potential Chaperone Treatment of Pompe Disease; also: nearly all actives have a fitted effect of over 80% in size
# Details: purified enzyme, 4-MU-alpha-glucoside fluorescence, 20 min; series mostly up to 76.9 µM
# Procedure, shortened: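 Compounds titrated up to 77 uM against 4 nM enzyme and 400 uM methylumbelliferyl substrate at room temperature, 20 min, pH 5.0. Basic stop, then 4-methylumbelliferone fluorescence (365/440 nm) normalized to no-enzyme and enzyme controls; Hill-equation AC50.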
# Potency is read from the fitted curve at half-maximal effect.
row,Compound,Potency
1,CC1C2=C(CC(C)(C)CC2=O)NC2=C1C(=O)CC(C)(C)C2,35.5 µM (active)
2,CCc1cc2c(=O)c(Oc3ccccc3F)c(C)oc2c(CN(C)C)c1O,35.5 µM (active)
3,Cc1nc2ccc(S(=O)(=O)Nc3ccc(-c4nc5cccnc5s4)cc3)cc2s1,35.5 µM (active)
4,Cc1c(O)ccc2c(CN3CCN(CCO)CC3)cc(=O)oc12,35.5 µM (active)
5,CC1CCCN(CCCNC(=O)c2coc3nc4ccccc4nc23)C1 (stereo not drawn),22.4 µM (active)
6,CCOc1ccccc1C1C(C(=O)OC)=CN(C)C=C1C(=O)OC,35.5 µM (active)
7,Cc1ccc(-c2cc(-c3ccccc3)c(C#N)c(N)n2)o1,35.5 µM (active)
8,Nc1ccccc1-c1nnc(-c2ccc(-c3ccccc3)cc2)o1,35.5 µM (active)
9,CC(=O)c1cc2cc(O)ccc2o1,35.5 µM (active)
10,Cc1ccc2nc3c(cc(C#N)c(=O)n3CC3CCCO3)c(=O)n2c1 (stereo not drawn),3.98 µM (active)
11,CCc1cc(=O)oc2cc(OC(C)=O)cc(OC(C)=O)c12,35.5 µM (active)
12,O=C(NC1CCC(O)CC1)c1cc(-c2ccco2)nc2ccccc12 (stereo not drawn),39.8 µM (active)
13,Fc1ccc(C2=NN(c3ccccc3)C(c3ccco3)C2)cc1 (stereo not drawn),35.5 µM (active)
14,Cc1cc(NCCCn2ccnc2)n2c(nc3ccccc32)c1C#N,35.5 µM (active)
15,COCCn1c(-c2ccco2)nc2nc3ccccc3nc21,35.5 µM (active)
16,Cc1c2c(n3c(nc4ccccc43)c1C#N)N(CCN1CCOCC1)CC2,5.62 µM (active)
17,CCOP(=O)(OCC)C(NC(=O)c1cccs1)C(F)(F)F (stereo not drawn),31.6 µM (active)
18,Cc1cc(=O)oc2cc(OC(=O)c3ccccc3)ccc12,25.1 µM (active)
19,COc1cc(C(=O)Nc2cc(-c3cn4cccnc4n3)ccc2C)cc(OC)c1OC,35.5 µM (active)
20,CC1=CN2C(=NC(=O)CC2(C)C(=O)N(CC(=O)NC2CCCC2)c2ccccc2C)C=C1 (stereo not drawn),35.5 µM (active)
21,C=CCNc1oc(/C=C/c2ccccc2)nc1C#N,35.5 µM (active)
22,Cc1ccc(-c2cc(-c3ccccc3Cl)c(C#N)c(N)n2)o1,28.2 µM (active)
23,CC(=O)Nc1nc2ccc(-c3nc4ccccc4o3)cc2s1,25.1 µM (active)
24,Cc1cc(C)n(-c2nc3ccccc3[nH]c2=O)n1,39.8 µM (active)
25,COCCNc1cc(C)c(C#N)c2nc3ccccc3n12,35.5 µM (active)

row,Compound,Potency
1,CC12CCC(=O)N1c1c(sc3nc(N4CCOCC4)c4c(c13)CCCC4)C(=O)N2 (stereo not drawn),35.5 µM (active)
2,CCCCN(C(=O)NC(=O)C1=C(N2CCOCC2)/C(=C/c2ccccc2)CC1)S(C)(=O)=O,31.6 µM (active)
3,CNC(=O)c1cc2ccc(OC)cc2oc1=O,28.2 µM (active)
4,C=CCn1c(N)c(C(=O)OC(C)(C)C)c2nc3ccccc3nc21,35.5 µM (active)
5,Nc1c(C(=O)NCC2CCCO2)c2nc3ccccc3nc2n1-c1ccccc1 (stereo not drawn),35.5 µM (active)
6,COc1ccc2cc3cc(C(=O)NC(C)C)oc3nc2c1,28.2 µM (active)
7,CCN(CC)Cc1c(O)c(Cl)cc2c3c(c(=O)oc12)CCCC3,35.5 µM (active)
8,COc1cccc2c(=O)c3c(cnn3C)n(C)c12,31.6 µM (active)
9,O=C(Nc1c2ccccc2nc2ccccc12)C(Cl)(Cl)Cl,35.5 µM (active)
10,Cc1ccc2nc(-c3ccc(NS(=O)(=O)c4ccc(F)c(F)c4)cc3)sc2c1,3.55 µM (active)
11,C=CCn1c(N)c(C(=O)OC(C)CC)c2nc3ccccc3nc21 (stereo not drawn),31.6 µM (active)
12,O=C(O)c1cc2c(s1)-c1ccccc1OC2,31.6 µM (active)
13,Cc1ccc(-c2nn(-c3ccccc3)cc2/C=C/C(=O)Nc2nccs2)cc1,35.5 µM (active)
14,O=C(O)C1C2C=CC(O2)C1C(=O)NCCCn1ccnc1 (stereo not drawn),20 µM (active)
15,N#Cc1c(N)n(CCNC(=O)c2cccs2)c2nc3ccccc3nc12,35.5 µM (active)
16,CN1CCCc2cc(C#N)c(=O)[nH]c21,39.8 µM (active)
17,Cc1ccc2nc3c(cc(C#N)c(=O)n3-c3nccs3)c(=O)n2c1,35.5 µM (active)
18,CCOCCCn1c(=NC(C)=O)c(C#N)cc2c(=O)n3cccc(C)c3nc21,31.6 µM (active)
19,COc1ccc(F)cc1CN1CCN(c2cc(C)nc3c4c(C)cc(C)nc4nn23)CC1,35.5 µM (active)
20,CC(C)c1cc(=O)oc2c3c4c(cc12)CCCN4CCC3,35.5 µM (active)
21,Cc1cc(=O)oc2cc3c(cc12)OCCN3,35.5 µM (active)
22,CCOC(=O)c1cc2c(=O)n3ccccc3nc2n(CCCOC)c1=NC(C)=O,35.5 µM (active)
23,c1ccc(C[n+]2cccc3c4ccccc4ccc32)cc1,39.8 µM (active)
24,CCOP(=O)(OCC)c1nc(/C=C/c2ccccc2)oc1NCc1ccccc1,35.5 µM (active)
25,C=CCn1c(N)c(S(=O)(=O)c2cccs2)c2nc3ccccc3nc21,35.5 µM (active)

row,Compound,Potency
1,O=c1c2ccccc2[nH]c2ccccc12,39.8 µM (active)
2,O=c1oc2c(CN3CCOCC3)c(O)c(Cl)cc2c2c1CCC2,35.5 µM (active)
3,O=C(NC(=S)N(Cc1ccccc1)Cc1ccccc1)C1CCCCC1,39.8 µM (active)
4,Cc1cc(N2CCC(C)CC2)nc2ccc(N3C(=O)CCC3=O)cc12,31.6 µM (active)
5,CC1CN(C(=O)c2cc3c(=O)n4ccccc4nc3s2)CC(C)O1 (stereo not drawn),35.5 µM (active)
6,CCCCn1c(NS(=O)(=O)c2ccccc2)c(S(=O)(=O)c2ccc(C)cc2)c2nc3ccccc3nc21,35.5 µM (active)
7,Cc1c(-c2cccc(NC(=O)c3cccs3)c2)nc2ncccn12,31.6 µM (active)
8,CCC(O)CNc1nc(SC)nc2sc3c(c12)CCN(C)C3 (stereo not drawn),28.2 µM (active)
9,COC(=O)C1=CN(CCCN2CCCC2=O)C=C(C(=O)OC)C1c1ccccc1C(F)(F)F,28.2 µM (active)
10,Cc1c(O)c(CN2CCCCC2)cc2c3c(c(=O)oc12)CCC3,35.5 µM (active)
11,COC(=O)c1c(N)n(-c2ccc(NC(C)=O)cc2)c2nc3ccccc3nc12,28.2 µM (active)
12,CCOC(=O)c1cc2c(=O)n3ccccc3nc2n(Cc2ccco2)c1=NC(=O)c1ccccc1OC,31.6 µM (active)
13,CCNc1nc2nc3ccc(C)cn3c(=O)c2cc1C(=O)NCC1CCCO1 (stereo not drawn),35.5 µM (active)
14,O=[N+]([O-])c1cccc(Nc2c3ccccc3nc3ccccc23)c1,28.2 µM (active)
15,Cc1cc(=O)[nH]c2cc(O)ccc12,35.5 µM (active)
16,CC(=O)Oc1ccc2cc(-c3nc4ccccc4n3C)c(=O)oc2c1,35.5 µM (active)
17,Cc1ccc(C)n1-c1nccc(-c2ccco2)n1,22.4 µM (active)
18,Cc1cc(C)[n+](-c2ccc(F)cc2)c2[nH]c(=O)[nH]c(=O)c12,35.5 µM (active)
19,Cc1c(OC(=O)CNC(=O)OC(C)(C)C)ccc2c3c(c(=O)oc12)CCC3,11.2 µM (active)
20,CN1c2ccccc2-c2nc3ccccc3n2C1c1ccco1 (stereo not drawn),39.8 µM (active)
21,CC1CCN(c2oc(-c3cccc4ccccc34)nc2C#N)CC1,25.1 µM (active)
22,O=C(c1cc2c(=O)n3ccccc3nc2s1)N1CCN(Cc2ccc3c(c2)OCO3)CC1,35.5 µM (active)
23,COc1ccc(-c2n[nH]c(C(F)(F)F)c2-c2cc3ccccc3o2)c(O)c1,35.5 µM (active)
24,CC(NC(=O)CCSc1nc(-c2ccc3c(c2)OCO3)cc(C(F)(F)F)n1)c1ccccc1 (stereo not drawn),35.5 µM (active)
25,COc1cc(C(=O)Nc2sc3c(c2C(=O)NCc2ccco2)CCCC3)cc(OC)c1OC,28.2 µM (active)

row,Compound,Potency
1,N#Cc1c(C(F)(F)F)cc(-c2ccc(Cl)cc2)[nH]c1=O,39.8 µM (active)
2,Cc1cc(-n2c(=O)c(C#N)cc3c(=O)n4ccccc4nc32)no1,35.5 µM (active)
3,CCOC(=O)c1c(C)nc(C)c(C(=O)OCC)c1-c1ccccc1,31.6 µM (active)
4,COC(=O)C1=CN(C2CC2)C=C(C(=O)OC)C1c1ccccc1OC,35.5 µM (active)
5,Nc1ccc(-c2nc3ccc(N)cc3o2)cc1,35.5 µM (active)
6,c1ccc2c(NCC3CCCO3)nc(N3CCCCC3)nc2c1 (stereo not drawn),39.8 µM (active)
7,COc1cccc(-c2nc(N3CCN(Cc4ccccc4)CC3)c3ccccc3n2)c1O,39.8 µM (active)
8,O=c1oc2c(CN3CCOCC3)c(O)c(Cl)cc2c2c1CCCC2,31.6 µM (active)
9,C=CCNc1nc(N)c(C(=C(C#N)C#N)c2ccccc2)s1,35.5 µM (active)
10,O=c1oc2c(CN3CCCCC3)c(O)ccc2c2c1CCCCC2,35.5 µM (active)
11,CCN(c1ccccc1)S(=O)(=O)c1cc(C(=O)Oc2ccc3c(C)cc(=O)oc3c2)ccc1C,28.2 µM (active)
12,C=CCSc1nnc(-c2cc3c(s2)-c2ccccc2CC3)o1,25.1 µM (active)
13,CCN1CCn2c3c(c4cc(Cl)ccc42)CCCC31 (stereo not drawn),31.6 µM (active)
14,Cc1cccn2c(=O)c3cc(C#N)c(=O)n(CC4CCCO4)c3nc12 (stereo not drawn),10 µM (active)
15,COCCNC(=O)c1c(N)n(-c2ccccc2)c2nc3ccccc3nc12,39.8 µM (active)
16,CCCCc1cc(=O)oc2c(CN(C)C)c(O)c(Cl)cc12,35.5 µM (active)
17,CCOC(=O)c1cc2ccc(OC)cc2oc1=O,31.6 µM (active)
18,COc1cc(OC)c(-c2nc3ccccc3s2)cc1OC,35.5 µM (active)
19,Cc1ccc2nc(-c3ccc(NS(=O)(=O)c4ccc(F)cc4)cc3)sc2c1,35.5 µM (active)
20,CCSc1ccc(-c2nn(-c3ccccc3)cc2/C=C(/C#N)C(=O)NCCCOC)cc1,35.5 µM (active)
21,COC(=O)c1c(N)n(CCCN2CCOCC2)c2nc3ccccc3nc12,31.6 µM (active)
22,COC(=O)Cc1cc(=O)oc2cc(O)ccc12,35.5 µM (active)
23,Cc1csc(NC(=O)c2ccccc2O)n1,39.8 µM (active)
